Results filed as inconclusive are left out. Calls of active or inactive are those of the source. Rule for the calls, unless noted: active = hit-call score of the fitted dose curve at least 0.9, where 1 is the maximum; inactive = score below 0.9.
Tests used:
[1] = molecular target: Retinoic acid receptor RXR-alpha (Homo sapiens) (UniProt P19793); test: ATG_RXRa_TRANS: Attagene TRANS-FACTORIAL HepG2 Assay for human Retinoid X Receptor alpha (RXRa) (AID 2283012; active = hit-call score of the fitted dose curve at least 0.9, where 1 is the maximum)
Sequence of Retinoic acid receptor RXR-alpha (Homo sapiens) (P19793 whole entry, looked up, the tested form may be a part): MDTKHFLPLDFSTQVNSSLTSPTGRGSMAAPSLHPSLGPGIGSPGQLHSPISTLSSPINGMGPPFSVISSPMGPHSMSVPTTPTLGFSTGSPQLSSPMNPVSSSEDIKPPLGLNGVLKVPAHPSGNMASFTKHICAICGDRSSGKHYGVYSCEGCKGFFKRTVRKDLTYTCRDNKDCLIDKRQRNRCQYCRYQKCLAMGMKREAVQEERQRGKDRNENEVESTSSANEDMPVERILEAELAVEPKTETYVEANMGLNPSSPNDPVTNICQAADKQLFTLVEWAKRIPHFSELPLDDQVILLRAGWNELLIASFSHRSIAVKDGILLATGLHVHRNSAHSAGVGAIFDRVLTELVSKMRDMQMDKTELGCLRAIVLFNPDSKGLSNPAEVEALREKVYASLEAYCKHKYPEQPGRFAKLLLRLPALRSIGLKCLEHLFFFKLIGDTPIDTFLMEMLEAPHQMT
In short: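 Read-out: fluorescent reporter-transcript fragments quantified by capillary electrophoresis after RT-PCR. Transiently transfected HepG2 cells carrying GAL4-UAS reporters and NR-GAL4 chimeras were exposed to chemical for 24 h; activity scored as increase over DMSO.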

[2] = read-out: E-selectin (Homo sapiens) (UniProt P16581); test: BSK_3C_Eselectin: BioMAP Diversity Plus: 3C Assay for Eselectin Biomarker Activity (AID 2283015); settings: primary human endothelial cells (HUVEC); actives raise or lower the signal;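 note: cell surface E-selectin protein quantified by ELISA 24 h after dosing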
In short: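 Primary human umbilical vein endothelial cells (3C system), read 24 h after compound addition; E-selectin measured by ELISA. Bidirectional curve fitting against DMSO baseline; cytotoxicity by parallel SRB total-protein staining.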

[3] = read-out: Interleukin-1 alpha (IL1a), IL1A (gene 3552); test: BSK_BE3C_IL1a: BioMAP Diversity Plus: BE3C Assay for Interleukin-1 alpha (IL1a) Biomarker Activity (AID 2283016); settings: primary human bronchial epithelial cells; actives raise or lower the signal
In short: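 ELISA read-out of IL-1a from human lung bronchial epithelial primary cells, 24 h post-dose. Gain or loss of signal fitted relative to DMSO negative control.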

[4] = read-out: Monocyte Chemoattractant Protein-1 (MCP1), CCL2 (gene 6347); test: BSK_3C_MCP1: BioMAP Diversity Plus: 3C Assay for Monocyte Chemoattractant Protein-1 (MCP1) Biomarker Activity (AID 2283017); settings: primary human endothelial cells (HUVEC); actives raise or lower the signal
In short: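 Human umbilical vein endothelial cells (3C system) exposed to chemicals for 24 h; MCP-1 quantified by ELISA against the DMSO baseline with bidirectional fitting, and parallel SRB staining used to assess cytotoxicity.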

[5] = read-out: Monocyte Chemoattractant Protein-1 (MCP1), CCL2 (gene 6347); test: BSK_4H_MCP1: BioMAP Diversity Plus: 4H Assay for Monocyte Chemoattractant Protein-1 (MCP1) Biomarker Activity (AID 2283018); settings: primary human endothelial cells (HUVEC); actives raise or lower the signal
In short: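 HUVEC primary cells, 24 h post-dose, MCP-1 by ELISA. Gain or loss of signal fitted bidirectionally vs DMSO baseline. Cytotoxicity: SRB stain (0.1% after 10% TCA fixation), read 560 nm, parallel cultures.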

[6] = read-out: Human Leukocyte Antigen - DR isotype (HLADR), HLA-DRA (gene 3122); test: BSK_3C_HLADR: BioMAP Diversity Plus: 3C Assay for Human Leukocyte Antigen - DR isotype (HLADR) Biomarker Activity (AID 2283019); settings: primary human endothelial cells (HUVEC); actives raise or lower the signal;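 note: ELISA of cell-surface HLA-DR on HUVEC 24 h after dosing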
In short: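 HUVEC monoculture, HLA-DR measured by ELISA 24 h after chemical dosing. Fitted bidirectionally against DMSO baseline; parallel SRB staining assessed cytotoxicity, with 3C proliferation read by SRB at 48 h.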

[7] = read-out: Interleukin-8 (IL8), CXCL8 (gene 3576); test: BSK_3C_IL8: BioMAP Diversity Plus: 3C Assay for Interleukin-8 (IL8) Biomarker Activity (AID 2283020); settings: primary human endothelial cells (HUVEC); actives raise or lower the signal
In short: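 HUVEC, 3C stimulation; 24 h compound exposure; IL-8 read by ELISA; gain or loss of signal fitted relative to DMSO control.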

[8] = read-out: Monokine induced gamma interferon (MIG), CXCL9 (gene 4283); test: BSK_3C_MIG: BioMAP Diversity Plus: 3C Assay for Monokine induced gamma interferon (MIG) Biomarker Activity (AID 2283021); settings: primary human endothelial cells (HUVEC); actives raise or lower the signal
In short: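 HUVEC, 3C system; 24 h chemical exposure; MIG by ELISA; bidirectional fit vs DMSO baseline.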

[9] = molecular target: human Vitamin D Receptor (VDR), VDR (gene 7421) (UniProt P11473); test: ATG_VDR_TRANS: Attagene TRANS-FACTORIAL HepG2 Assay for human Vitamin D Receptor (VDR) (AID 2283022; active = hit-call score of the fitted dose curve at least 0.9, where 1 is the maximum)
Sequence of human Vitamin D Receptor (VDR), VDR (gene 7421) (P11473 whole entry, looked up, the tested form may be a part): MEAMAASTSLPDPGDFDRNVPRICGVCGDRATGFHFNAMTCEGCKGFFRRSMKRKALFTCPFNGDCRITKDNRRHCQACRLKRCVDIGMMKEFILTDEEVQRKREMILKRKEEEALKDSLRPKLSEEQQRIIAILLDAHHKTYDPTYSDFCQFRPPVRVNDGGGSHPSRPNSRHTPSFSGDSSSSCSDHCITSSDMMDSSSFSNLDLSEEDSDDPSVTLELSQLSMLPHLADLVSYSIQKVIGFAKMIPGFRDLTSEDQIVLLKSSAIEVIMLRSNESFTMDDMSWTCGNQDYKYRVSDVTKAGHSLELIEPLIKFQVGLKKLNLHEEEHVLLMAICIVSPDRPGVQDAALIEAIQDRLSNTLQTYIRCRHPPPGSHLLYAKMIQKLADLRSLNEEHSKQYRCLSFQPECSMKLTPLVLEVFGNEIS
In short: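 HepG2 cells were transiently transfected with GAL4-UAS reporter units and a chimeric VDR-Gal4 construct, then dosed for 24 hours. Reporter mRNA was quantified by RT-PCR, fluorescent labeling, HpaI digestion and capillary electrophoresis; gain of signal analysed vs DMSO.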

[10] = BSK_3C_SRB: Viability Assessment in the BioMAP Diversity Plus: 3C Assay (AID 2283023); settings: primary human endothelial cells (HUVEC);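 note: fitted both ways against DMSO so a hit may be signal rise or drop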
In short: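 Human umbilical vein endothelial cells in the 3C system, treated 24 h. Total protein measured by 0.1% sulforhodamine B staining after 10% TCA fixation, read at 560 nm; bidirectional fit versus DMSO.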

[11] = read-out: Matrix Metallopeptidase 1 (MMP1), MMP1 (gene 4312); test: BSK_BE3C_MMP1: BioMAP Diversity Plus: BE3C Assay for Matrix Metallopeptidase 1 (MMP1) Biomarker Activity (AID 2283024); settings: primary human bronchial epithelial cells; actives raise or lower the signal
In short: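 ELISA read-out of MMP1 in human lung bronchial epithelial primary cultures, 24 h post-dose; bidirectional curve fit vs DMSO baseline, gain or loss of signal scored.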

[12] = BSK_3C_Vis: BioMAP Diversity Plus: 3C Assay for Morphology Visualization (AID 2283025); settings: primary human endothelial cells (HUVEC);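 note: fitted both ways so gain or loss versus DMSO counts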
In short: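 HUVEC, 3C system; light microscopy of morphology at 24 h post-dose. Bidirectional fit vs DMSO baseline. Secondary readout, background-control function.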

[13] = read-out: Pselectin, SELP (gene 6403); test: BSK_4H_Pselectin: BioMAP Diversity Plus: 4H Assay for Pselectin Biomarker Activity (AID 2283026); settings: primary human endothelial cells (HUVEC); actives raise or lower the signal
In short: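 HUVEC, 24 h chemical exposure; P-selectin read by ELISA. Bidirectional curve fit vs DMSO baseline; gain or loss of signal scored.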

[14] = BSK_4H_SRB: Viability Assessment in the BioMAP Diversity Plus: 4H Assay (AID 2283027); settings: primary human endothelial cells (HUVEC);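 note: cells exposed to compound for 24 h before staining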;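 for AC50: curves fitted both ways versus DMSO so AC50 may be loss or gain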
In short: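 HUVEC, 24 h post-dose; 10% TCA fix, 0.1% SRB stain, A560 nm. Total protein = overt cytotoxicity, parallel to biomarker read. Bidirectional fit vs DMSO baseline.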

[15] = BSK_BE3C_SRB: Viability Assessment in the BioMAP Diversity Plus: BE3C Assay (AID 2283028); settings: primary human bronchial epithelial cells
In short: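 Human bronchial epithelial primary cells in confluent culture, 24 h after chemical dosing; total protein by 0.1% SRB staining after 10% TCA fixation, read at 560 nm. Bidirectional fitting versus DMSO baseline.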

[16] = read-out: Thrombomodulin, THBD (gene 7056); test: BSK_3C_Thrombomodulin: BioMAP Diversity Plus: 3C Assay for Thrombomodulin Biomarker Activity (AID 2283029); settings: primary human endothelial cells (HUVEC); actives raise or lower the signal
In short: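 HUVEC, 3C conditions; compound 24 h; thrombomodulin by ELISA; bidirectional curve fit vs DMSO baseline; parallel SRB total-protein staining for cytotoxicity.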

[17] = read-out: Urokinase-type plasminogen activator receptor (uPAR), PLAUR (gene 5329); test: BSK_4H_uPAR: BioMAP Diversity Plus: 4H Assay for Urokinase-type plasminogen activator receptor (uPAR) Biomarker Activity (AID 2283030); settings: primary human endothelial cells (HUVEC); actives raise or lower the signal
In short: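 Human umbilical vein endothelial cells in the 4H system, 24 h after chemical dosing. Cell-surface uPAR measured by ELISA, fitted in both directions versus DMSO; cytotoxicity checked by SRB total protein in parallel cultures.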

[18] = read-out: Vascular endothelial growth factor receptor 2 (Homo sapiens) (UniProt P35968); test: BSK_4H_VEGFRII: BioMAP Diversity Plus: 4H Assay for Vascular endothelial growth factor receptor 2 (VEGFR2) Biomarker Activity (AID 2283031); settings: primary human endothelial cells (HUVEC); actives raise or lower the signal
In short: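 Primary human umbilical vein endothelial cells (4H system), 24 h exposure; cell-surface VEGFR2 measured by ELISA. Bidirectional fitting versus DMSO; cytotoxicity checked in parallel by SRB total-protein staining.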

Measured: AC50

Sequence of E-selectin (Homo sapiens) (P16581 whole entry, looked up): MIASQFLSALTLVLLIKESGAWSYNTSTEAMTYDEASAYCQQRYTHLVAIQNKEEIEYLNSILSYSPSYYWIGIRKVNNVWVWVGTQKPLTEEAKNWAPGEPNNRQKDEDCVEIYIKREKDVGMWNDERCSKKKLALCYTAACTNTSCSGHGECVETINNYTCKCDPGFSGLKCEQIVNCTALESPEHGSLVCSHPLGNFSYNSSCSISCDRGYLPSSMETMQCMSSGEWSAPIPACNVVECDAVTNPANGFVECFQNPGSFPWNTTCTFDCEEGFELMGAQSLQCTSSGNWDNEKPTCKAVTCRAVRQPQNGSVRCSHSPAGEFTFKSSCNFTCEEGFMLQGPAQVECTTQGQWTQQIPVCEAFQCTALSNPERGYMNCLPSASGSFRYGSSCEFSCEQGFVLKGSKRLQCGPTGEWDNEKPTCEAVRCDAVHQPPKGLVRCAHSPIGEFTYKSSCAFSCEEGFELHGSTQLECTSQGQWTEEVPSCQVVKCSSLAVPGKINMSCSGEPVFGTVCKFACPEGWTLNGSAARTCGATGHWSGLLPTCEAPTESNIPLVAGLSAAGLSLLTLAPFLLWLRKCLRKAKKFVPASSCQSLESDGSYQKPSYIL

COCCOC[C@H](CC1(C(=O)NC2CCC(C(=O)O)CC2)CCCC1)C(=O)Oc1ccc2c(c1)CCC2 (some centres undefined)
inactive: all assays above

CC=Cc1ccc(O)c(OC)c1
not listed: [9] | [16]
inactive: all other assays above

CC(=O)Oc1ccccc1C(=O)O
active: [1] 127 µM | [17] 0.412 µM
not listed: [9]
inactive: all other assays above

NCCO
not listed: [9]
inactive: all other assays above

NCC1(Cc2noc(=O)[nH]2)CCCCC1
not listed: [9] | [16]
inactive: all other assays above

O=C(N[C@@H](Cc1ccccc1)[C@@H](O)C(=O)N1C[C@@H](O)[C@@H](O)C1)c1cc2cc(Cl)ccc2[nH]1
not listed: [16]
inactive: all other assays above

NC(=O)Cn1c(=O)cc(CCN2CCN(c3nccc4sccc34)CC2)c2ccc(F)cc21
active: [13] 3.25 µM | [14] 3.97 µM | [17] 0.496 µM
not listed: [10]
inactive: all other assays above

C=CCc1ccc(O)c(OC)c1
not listed: [9] | [16]
inactive: all other assays above

From PubChem BioAssay (EPA / NIEHS)
